Screening results (PubChem)
Cardiac RTF inh: cardiac RTF calcium desensitization | inhibition, % at 7.15 µM | IANBD-labeled cardiac RTF, Ca2+ fluorescence | hit rate 0.12% among 340,000;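 active means inhibition above the mean inhibition of all tested compounds plus 3 SD, cut at about 17% in these data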;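 further: assay run at fixed EC70 calcium of 1.6 mM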
cardiac RTF act: cardiac RTF calcium sensitization. P19429+P45379. IANBD-labeled TnC RTF fluorescence at EC20 calcium; 0% EC20 calcium, 100% full calcium. activation, % at 7.2 µM. hit rate 0.24% among 340,000. AID 493008;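 active means activation above the mean over all tested compounds plus 3 SD, cut at about 30% in these data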;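 further: rise in fluorescence read as greater calcium sensitivity of cardiac thin filaments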
C-LANA FP: blocks KSHV LANA C-terminal domain binding to DNA | MBP-C-LANA/FAM-LBS DNA binding, fluorescence polarization | inhibition, % at 9 µM | hit rate 0.078% among 340,000;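 active means highest replicate inhibition at or above 60% at 9 µM, even if other replicates fall short; inactive means all replicates below 60% inhibition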
eLon inh: inhibitors of E. coli Lon protease | hit rate 0.42% among 360,000 | AID 602123 | purified E. coli Lon protease, fluorescence polarization | inhibition, % at 7.94 µM; in the data active means inhibition above about 13%, passing the limit was not always enough
Keap1-Nrf2 PPI: Keap1-Nrf2 (human) interaction inhibition; Q14145; Keap1 Kelch-Nrf2 peptide fluorescence polarization, 1536-well; inhibition, % at 9.4 µM; hit rate 0.15% among 340,000; AID 504523; in the data active means inhibition above about 12%;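 further: human Keap1 Kelch domain with fluorescein labeled Nrf2 9mer peptide probe; higher means more block of Keap1 binding to Nrf2 peptide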
Target sequence (Q14145 whole entry, looked up, the tested form may be a part): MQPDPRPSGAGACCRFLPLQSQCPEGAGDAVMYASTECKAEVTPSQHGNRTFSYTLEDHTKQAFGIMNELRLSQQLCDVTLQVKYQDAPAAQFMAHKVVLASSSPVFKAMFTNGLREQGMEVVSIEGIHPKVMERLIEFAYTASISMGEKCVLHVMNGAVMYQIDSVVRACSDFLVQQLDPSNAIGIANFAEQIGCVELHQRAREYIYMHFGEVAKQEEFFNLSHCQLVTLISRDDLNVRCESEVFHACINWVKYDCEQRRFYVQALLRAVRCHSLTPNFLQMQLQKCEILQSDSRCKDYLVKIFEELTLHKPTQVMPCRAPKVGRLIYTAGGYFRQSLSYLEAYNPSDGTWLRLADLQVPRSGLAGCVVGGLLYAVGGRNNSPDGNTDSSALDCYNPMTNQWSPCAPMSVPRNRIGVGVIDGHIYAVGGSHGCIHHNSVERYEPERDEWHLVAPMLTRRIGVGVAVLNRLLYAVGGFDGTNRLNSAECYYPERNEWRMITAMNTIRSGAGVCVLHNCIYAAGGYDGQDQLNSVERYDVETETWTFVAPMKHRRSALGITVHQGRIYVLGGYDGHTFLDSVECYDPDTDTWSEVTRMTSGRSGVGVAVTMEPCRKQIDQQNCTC
RTF Ca inh conf: cardiac RTF calcium sensitivity inhibition, confirmation. shares compounds with Cardiac RTF inh. reconstituted cardiac thin filaments, calcium sensitivity fluorescence. inhibition, % at 7.15 µM. hit rate 8% among 360. AID 504635; in the data active means inhibition above about 18%
Keap1 TSA: Keap1 (human) Kelch domain binding; shares compounds with Keap1-Nrf2 PPI; Keap1 Kelch thermal shift, delta Tm; active compounds read high; max delta Tm, degrees C; hit rate 8% among 400; AID 651823; in the data active means max delta Tm above about 0.48 degrees C
Sypro dye melt: counter-screen for Keap1 thermal shift hits: dye-only artifacts | shares compounds with Keap1-Nrf2 PPI | Sypro Orange dye-only thermal melt, no protein, delta Tm; top dose 26 µM | delta Tm, degrees C (concentration not given with the values) | 140 tested, under 10 active | AID 651858;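 active means at highest dose tested, delta Tm positive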
E coli Lon conf: confirmation of E. coli Lon protease inhibitors; hit rate 31% among 1,400; shares compounds with eLon inh; purified E. coli Lon, fluorescence polarization; inhibition, % at 7.94 µM; in the data active means inhibition above about 16%
Numbers stand for hits; – = inactive; · = no result given; + = active, no number; ! = not active in a repeat. Only some compounds are listed: those with a hit (about 0.82% of all), similar ones and a draw of the others.

SMILES | Cardiac RTF inh | cardiac RTF act | C-LANA FP | eLon inh | Keap1-Nrf2 PPI | others
CN1[C@@H]2CCC[C@H]1CC(=O)C2 | – | – | – | – | –
CC1=C(C)CC2(CC1)C(=O)NC(=O)NC2=O | – | – | – | – | –
Oc1ccc(O)c2c1C1(Cl)C(Cl)=C(Cl)C2(Cl)C1(Cl)Cl | – | – | – | – | –
C[N+]12CCC(CC1)C(=C(c1ccccc1)c1ccccc1)C2 | 19 | – | – | – | – | RTF Ca inh conf=–
CC12CC3CC(C)(C1)CC(N)(C3)C2 | 17! | – | – | – | – | RTF Ca inh conf=–
C[C@]12CCC3C(CC[C@@H]4[C@H]5O[C@H]5CC[C@]34C)C1CC[C@@H]2O (stereo partly drawn) | – | – | – | – | –
Nc1ccc2c3c(cccc13)-c1ccccc1-2 | – | 359 | – | 189 | 22 | Keap1 TSA=–;Sypro dye melt=–;E coli Lon conf=+
CC(C)(C)c1o[nH]c(=O)c1CC(N)C(=O)O (stereo not drawn) | 21 | – | – | – | – | RTF Ca inh conf=–
CCN(CC)c1ccc(/C=N/c2sc3c(c2C#N)C2CCN3CC2)c(O)c1 | – | 146 | – | – | –
CC1(O)CCN2C(=O)CCc3cccc1c32 (stereo not drawn) | – | – | – | – | 44 | Keap1 TSA=–
Cc1cccc(CN(C)C)c1OC(=O)N(C)C | 34 | – | – | – | – | RTF Ca inh conf=–
Cc1nc2ccccc2c(=O)n1-c1cc(F)ccc1F | 28 | – | – | – | – | RTF Ca inh conf=–
CCCCCN1C(=O)c2cc(OC)ccc2[C@@]2(C(=O)OCC)Cc3cc(OC)ccc3[C@@H]12 | · | · | · | – | ·
O=C1C(=O)c2ccccc2-c2ccccc21 | – | – | – | – | –
CC(C)(OOC1(c2ccccc2)NC(=O)c2ccccc21)c1ccccc1 (stereo not drawn) | · | · | · | – | ·
NC(Cc1ccc(F)cc1)c1csc(Nc2ncccn2)n1 (stereo not drawn) | · | · | · | – | ·
CCCCc1ccc(C(=O)O)nc1 | – | – | 67 | – | 66 | Keap1 TSA=–
Cc1cc(C=C2C(=O)NC(=O)NC2=O)c(C)n1-c1cccnc1 | – | – | – | – | 12 | Keap1 TSA=–
CN1CCN(c2ccc([N+](=O)[O-])c3no[n+]([O-])c23)CC1 | – | 282 | 82 | 131 | 55 | Keap1 TSA=–;Sypro dye melt=–;E coli Lon conf=102
Cn1cc(/C=C2\C(=O)NC(=O)N(c3ccccc3)C2=O)c2ccccc21 | – | – | 88 | – | 49 | Keap1 TSA=–
C#CC1(O)CCC2C3CCC4=C/C(=N/OCC(=O)NCC(=O)NC(C(=O)O)C(C)C)CC[C@]4(C)C3CC[C@@]21C (stereo partly drawn) | – | – | – | – | –
Oc1ccc2c3c1O[C@H]1c4[nH]c5ccccc5c4C[C@@]4(O)[C@@H](C2)N(CC2CC2)CC[C@]314 | – | – | – | – | –
CN(C)C1C(=O)C(C(N)=O)=C(O)C2(O)C(=O)C3=C(O)c4c(O)cccc4C(C)(O)C3C(O)C12 (stereo not drawn) | 30 | – | – | – | – | RTF Ca inh conf=–
CC1(C(=O)O)CC12c1ccccc1-c1ccccc12 (stereo not drawn) | – | – | – | – | –
Cc1nc2ccccc2c(=O)n1-c1ccc(F)cc1F | – | – | – | – | –
SMILES | Cardiac RTF inh | cardiac RTF act | C-LANA FP | eLon inh | Keap1-Nrf2 PPI | others
Oc1ccc2c3c1O[C@H]1c4oc5ccccc5c4C[C@@]4(O)[C@@H](C2)N(CC2CC2)CC[C@]314 | 27 | – | – | – | – | RTF Ca inh conf=–
O=C1NC(=O)N(c2ccccc2)C(=O)/C1=C/C=C/c1ccco1 | – | – | – | – | –
COC12c3ccccc3-c3ccccc3C1C(C(=O)O)C2C(=O)O (stereo not drawn) | · | · | · | – | ·
CN1/C(=C\C=C2C(=O)NC(=O)NC2=O)C(C)(C)c2ccccc21 | – | 109 | – | – | 32 | Keap1 TSA=–;Sypro dye melt=–
O=C1NC(=O)C(=Cc2ccc(Sc3ccccc3)o2)C(=O)N1 | – | – | – | – | –
CC(C)(C)n1nnnc1C(CCc1ccccc1)N1CCC2(CC1)C(=O)NCN2c1ccccc1 (stereo not drawn) | · | · | · | – | ·
